TexasRed fluor: Total Fluorescence Counterscreen for Inhibitors of the Interaction of Thyroid Hormone Receptor and Steroid Receptor Coregulator 2 | TRb/SRC2 Texas Red total fluorescence interference | Potency, µM (doses to about 106 µM), for the others: at the highest dose fluorescence change, negative = quenching | 0.29% of 280,000 active; active = well fitted curve in either direction with a large enough effect; inconclusive = small, poorly fitted or top-dose-only effect
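Flags fluorescent or light-absorbing compounds by total fluorescence, S + 2P, at 555 nm excitation and 632 nm emission. Mixture: 20 nM Texas Red SRC2 peptide, 0.6 uM human TRb LBD, 1 uM T3, 5% DMSO; compound exposure 5 h at ambient temperature.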
Tau fluor cs: Counterscreen qHTS for Inhibitors of Tau Fibril Formation, Fluorescence Polarization; Potency, µM (top dose mostly 57.7 µM), without a hit: at the highest dose activity change, negative = decrease; tau K18 P301L Alexa594 fluorescence, heparin fibrillization; 0.93% of 280,000 active; also: nearly all actives have a fitted effect of over 55% in size
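Human K18 P301L tau (15 uM unlabeled plus 0.24 uM Alexa 594-labeled, final) in 100 mM sodium acetate pH 7 was mixed with compound and 20 uM heparin and incubated 6 hr at 37 C.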
Tau fibril ThT: qHTS for Inhibitors of Tau Fibril Formation, Thioflavin T Binding. recombinant tau K18 P301L, heparin-induced fibrillization, ThT fluorescence. Potency, µM (series often up to 57.4 µM), for inactives: top-dose activity, negative = inhibition, most hits filed as inhibitors. 2.1% of 270,000 active; also: nearly all actives have a fitted effect of over 55% in size
Target sequence (P10636 561-689 P618L limits assumed): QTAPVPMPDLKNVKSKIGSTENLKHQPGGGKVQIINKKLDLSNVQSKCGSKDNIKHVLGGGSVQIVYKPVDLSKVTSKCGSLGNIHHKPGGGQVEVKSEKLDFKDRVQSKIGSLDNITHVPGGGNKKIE
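Fibril formation assay: tau K18 P301L at 15 uM with trace Alexa 594 label, heparin inducer 20 uM, pH 7 sodium acetate buffer, 37 C for 6 hr; endpoint ThT signal.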
Tau fibril FP: qHTS for Inhibitors of Tau Fibril Formation, Fluorescence Polarization; K18 P301L tau heparin fibrillization, Alexa594 FP, 6 h; Potency, µM (doses to about 57.7 µM), for inactives: top-dose activity, negative = inhibition, usual class: inhibitors; 0.39% of 280,000 active; also: nearly all actives have a fitted effect of over 55% in size
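Human tau K18 […] P301L fragment, 15 uM unlabeled plus 0.24 uM Alexa 594-labeled tau (final), with compound and 20 uM heparin in 100 mM sodium acetate pH 7; 6 hr at 37 C, then Alexa 594 FP read.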
RGS12 GoLoco inh: qHTS Assay for Inhibitors of RGS12 GoLoco Motif Activity (Red Fluorophore). Gai1:RGS12 GoLoco peptide FP, rhodamine, 10 min. Potency, µM (highest dose often 61.6 µM), for the others: at the top dose activity, negative = inhibition, hits mostly inhibitors. 0.44% of 230,000 active. AID 880, 2007; active = well fitted inhibition curve with a large enough effect, not every such curve was filed as active; inactive = no such curve, though single readings can be large or run the other way; also: nearly all actives have a fitted effect of over 30% in size
Target sequence (P63096 whole entry, looked up): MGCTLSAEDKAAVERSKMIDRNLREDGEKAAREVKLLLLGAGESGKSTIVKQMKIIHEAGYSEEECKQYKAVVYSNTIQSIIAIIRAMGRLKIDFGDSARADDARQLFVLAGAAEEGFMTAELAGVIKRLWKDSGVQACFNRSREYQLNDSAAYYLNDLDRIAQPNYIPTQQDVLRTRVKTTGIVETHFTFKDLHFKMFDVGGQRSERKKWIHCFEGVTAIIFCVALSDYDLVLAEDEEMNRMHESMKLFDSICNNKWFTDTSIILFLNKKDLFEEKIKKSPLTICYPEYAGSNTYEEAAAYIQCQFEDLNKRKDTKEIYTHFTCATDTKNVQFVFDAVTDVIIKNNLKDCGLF
TRb-SRC2 inh: qHTS for Inhibitors of the Interaction of Thyroid Hormone Receptor and Steroid Receptor Coregulator 2; AID 1469, 2008; TRbeta-SRC2 peptide binding, fluorescence polarization; receptor liganded with 1 µM T3; Potency, µM (highest dose often 106 µM), without a hit: at the highest dose activity change, negative = inhibition, usual class: inhibitors; 0.065% of 280,000 active; Thyroid hormone receptor beta (Homo sapiens), P10828;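 also: plate controls were bound peptide for no effect and peptide without receptor for full effect; nearly all actives have a fitted effect of over 50% in size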
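TRb LBD 0.6 uM + Texas Red SRC2 peptide 20 nM, 1 uM T3, Tris buffer w/ 5% DMSO; compound pinned, 5 h RT; FP read ex 555/em 632; normalized to unbound and bound controls.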
Active calls of the source: *; u = inconclusive; x = no result given; [ ] = remark or other dose. Only some compounds are listed: those with a hit (about 3.2% of all), similar ones and a draw of the others. Unless noted, calls follow the shape of the dose curve; as a rule, active = well fitted curve in the direction sought with a large enough effect; inconclusive = small, poorly fitted or top-dose-only effect, or another doubt; inactive = no such curve, though single readings can be large; an effect the other way counts as inactive or inconclusive. Unless noted, % is scaled to controls: 0 for no effect and ±100 for the full control effect; potency is read from the fitted curve at half-maximal effect.

SMILES	TexasRed fluor	Tau fluor cs	Tau fibril ThT	Tau fibril FP	RGS12 GoLoco inh	TRb-SRC2 inh
COc1ccc(/C=C2\SC(=S)N(C(C(=O)O)c3ccccc3)C2=O)c(OC)c1 (stereo unspecified)	-4%	-11%	13µM*	-11%	3%	1%
COc1c(O)ccc2c1CN1CCc3cc4c(cc3[C@@H]1C2)OCO4	x	x	x	x	-8%[14.2 µM]	x
COc1cccc(CNCCCSc2nnnn2C)c1	1000µM*[quencher]	6%	0%	7%	x	-21%
Nc1ccc(N(CCO)CCO)cc1	28%	u	11µM*	16µM*	8.9µM*	u
O=S(=O)(/N=C(\Sc1ccc(Cl)cc1)c1ccccc1)c1ccccc1	-1%	-11%	35µM*	u	5%	-13%
CSCC[C@H](NC(=O)[C@H](CO)NC(=O)[C@H](Cc1ccc(O)cc1)NC(=O)[C@@H](N)CO)C(=O)N[C@@H](CCC(=O)O)C(=O)N[C@@H](Cc1cnc[nH]1)C(=O)N[C@@H](Cc1ccccc1)C(=O)N[C@@H](CCCNC(=N)N)C(=O)N[C@@H](Cc1c[nH]c2ccccc12)C(=O)NCC(=O)N[C@@H](CCCCN)C(=O)N1CCC[C@H]1C(=O)N[C@H](C(=O)NCC(=O)N[C@@H](CCCCN)C(=O)N[C@@H](CCCCN)C(=O)N[C@@H](CCCNC(=N)N)C(=O)N[C@@H](CCCNC(=N)N)C(=O)N1CCC[C@H]1C(=O)N[C@H](C(=O)N[C@@H](CCCCN)C(=O)N[C@H](C(=O)N[C@@H](Cc1ccc(O)cc1)C(=O)N1CCC[C@H]1C(=O)O)C(C)C)C(C)C)C(C)C	x	x	x	x	x	-3%
CCCCCCCCCCCCCc1ccccc1	-1%[201 µM]	x	x	x	x	-3%[201 µM]
N#C/C(=C\c1ccccc1)c1nc(-c2cc3c(ccc4ccccc43)oc2=O)cs1	0.28µM*[quencher]	-13%	2%	u	x	-29%[53 µM]
O=c1ccn([C@@H]2O[C@H](COP(=O)(O)O)[C@@H](O)[C@H]2O)c(=O)[nH]1	-2%	-3%	6%	-1%	8%	1%
C[C@H]1CCCC=CC2C[C@H](OC(=O)CN(C)C)C[C@@H]2[C@@H](O)/C=C\C(=O)O1 (stereo partly specified)	x	x	x	x	0%[14.2 µM]	x
Sc1ccc2ccccc2c1CNCc1ccccc1	x	x	x	x	3%[14.2 µM]	x
Clc1ccccc1-c1nccc(NCCN2CCOCC2)n1	x	x	x	x	2%	x
O=C(CN1C(=O)S/C(=C\C=C\c2ccccc2)C1=O)Nc1cccc(O)c1	-10%	16µM*[quencher]	u	u	71%	9%
COc1cc(NC(=O)Nc2cccc(Cl)c2)c(OC)cc1NC(=O)CN1CCCCC1	-6%	8.9µM*[quencher]	u	u	5%	-4%
O=C(O)CCCNc1cc(N2CCN(C3CCCCC3)CC2)c2noc3c2c1C(=O)c1ccccc1-3	40µM*[fluorescent]	u	8.9µM*	u	x	-22%
Cc1nc2ncccn2c1-c1csc(Nc2ccccc2)n1	-1%	u	u	4%	6%	-6%
COC(=O)c1sc(NC(=O)c2cc(-c3ccccc3)nc3ccccc23)c(C#N)c1C	1%	u	28µM*	u	-1%	7%
COc1ccc(/C=C\c2onc(C)c2S(=O)(=O)N2CCC(C(=O)Nc3cccc(C)c3C)CC2)cc1	0%	-8%	7%	u	x	0%
Cc1cccc(-n2[nH]c3c4c(ccc3c2=O)C(=O)c2ccccc2C4=O)c1	-8%	u	u	10%	0%	-6%
O=C(O)CC/C(=N\Nc1ccc(S(=O)(=O)N2CCOCC2)cc1[N+](=O)[O-])c1cccs1	-8%	-17%	11µM*	6%	1%	-10%
NC(=O)c1csc(-c2ccncc2)n1	0%	-6%	-4%	-12%	4%	-15%
